Screening results as filed in PubChem.
Sampled rows, rich in hits. Any-hit rate of the full collection: about 1.5%.
GLD-1 RNA inh: GLD-1/TGE RNA complex disruptors, primary screen, biochemical, fluorescence polarization | Female germline-specific tumor suppressor gld-1 (Caenorhabditis elegans), Q17339 | purified GLD-1 + fluorescein TGE RNA | inhibition, % at 5.96 µM | 0.44% of 320,000 active;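 active = percent inhibition above a per-plate cutoff, the plate mean of test compounds plus 3 SD, cut at about 30% in these data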;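 note: 0% = DMSO wells with GLD-1 and probe and 100% = wells lacking GLD-1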
BCLXL inh: inhibitors of human Bcl-xL, primary screen, biochemical, fluorescence polarization, HTS; Bcl-2-like protein 1 (Homo sapiens), Q07817; GST-Bcl-xL / FITC-Bim BH3 peptide fluorescence polarization; inhibition, % at 10.9 µM; 0.7% of 320,000 active; AID 2129, 2009;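 active = inhibition above the mean of all tested compounds plus 3 SD, cutoff set per campaign, cut at about 30% in these data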;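 note: 0% = DMSO wells and 100% = unlabeled Bim-BH3 peptide competitor; inhibitors lower millipolarization by displacing the labeled peptide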
MCL1 BIM primary: inhibitors of MCL1 binding to BIM-BH3, primary screen, biochemical, fluorescence polarization | Induced myeloid leukemia cell differentiation protein Mcl-1 (Homo sapiens), Q07820 | GST-MCL1 / FITC-Bim-BH3 fluorescence polarization | inhibition, % at 10.9 µM | 0.68% of 320,000 active | AID 2057, 2009;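 active = inhibition above the mean inhibition of all tested compounds plus 3 SD, set per campaign, cut at about 40% in these data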;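 note: 0% = DMSO wells and 100% = unlabeled Bim-BH3 peptide control; higher means more loss of mP so more displacement of Bim peptide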
MEX-5 binding: MEX-5 zinc finger RNA-binding disruptors – biochemical, C. elegans, fluorescence polarization, MLPCN library, primary screen. MEX-5/FITC-TCR2 RNA binding; stronger effect = lower value. activity score (negative = inhibition of binding), % at 10 µM. 0.38% of 300,000 active. AID 1832, 2009;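 active = inhibition past about -25% in most replicates, and total fluorescence under double the plate's negative control median, limit read from the data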;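 note: 0% = DMSO and -100% = 5 µM competing unlabeled TCR2 RNA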
Target sequence (Q9XUB2 whole entry, looked up): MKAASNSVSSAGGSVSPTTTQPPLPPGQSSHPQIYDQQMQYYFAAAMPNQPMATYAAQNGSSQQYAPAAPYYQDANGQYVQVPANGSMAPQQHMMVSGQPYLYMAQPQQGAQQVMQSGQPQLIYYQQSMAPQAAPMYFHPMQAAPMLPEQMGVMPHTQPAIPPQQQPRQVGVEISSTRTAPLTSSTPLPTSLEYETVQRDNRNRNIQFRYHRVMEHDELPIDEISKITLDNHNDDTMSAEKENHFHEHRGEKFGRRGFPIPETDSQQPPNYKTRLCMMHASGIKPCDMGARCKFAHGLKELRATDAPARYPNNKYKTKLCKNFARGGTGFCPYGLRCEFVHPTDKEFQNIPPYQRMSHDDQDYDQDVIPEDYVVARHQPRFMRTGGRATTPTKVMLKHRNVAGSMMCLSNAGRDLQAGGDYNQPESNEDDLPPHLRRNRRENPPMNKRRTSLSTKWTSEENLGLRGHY
IDE inh: human IDE inhibitors in live cells, primary screen, fluorescence polarization, HEK cells, FAbetaB substrate; Insulin-degrading enzyme (Homo sapiens), P14735; 0.41% of 320,000 active; AID 434962, 2010; inhibition, % at 5.59 µM; FAbetaB cleavage;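 active = percent inhibition above the average of all tested compounds plus 3 SD, set per screening campaign, cut at about 16% in these data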;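 note: IDE supplied by intact live HEK cells; FP after avidin binding of uncleaved biotin substrate so inhibition keeps polarization high; 0% = DMSO wells and 100% = 60 µM reference IDE inhibitor Ii1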
IDE act: human IDE activators in live cells, primary screen, fluorescence polarization, HEK cells, FAbeta-B substrate; Insulin-degrading enzyme (Homo sapiens), P14735; FAbeta-B cleavage; 0% vehicle, 100% cell-free pure enzyme wells; activation, % at 5.96 µM; 0.073% of 340,000 active;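 active = activation above the mean of all tested compounds plus 3 SD, set per screening campaign, cut at about 17% in these data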
Bcl-xL conf: Bcl-xL inhibitors blocking Bim BH3 binding, confirmation, counter-screen for MCL1 inhibitor project, biochemical, fluorescence polarization | 54% of 1,700 active | inhibition, % at 10.9 µM | shares compounds with MCL1 BIM primary | GST-Bcl-xL / FITC-Bim BH3 peptide FP binding;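 active = inhibition above a cutoff equal to the mean inhibition of all tested compounds plus 3 SD, cut at about 30% in these data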;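 note: 0% = DMSO wells and 100% = unlabeled Bim BH3 control peptide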
MCL1 inh confirm: inhibitors of MCL1 binding to BIM-BH3, confirmation, biochemical, fluorescence polarization, triplicate | 61% of 1,700 active | inhibition, % at 10.9 µM | GST-MCL1 / FITC-Bim-BH3 fluorescence polarization | AID 2168, 2009 | shares compounds with MCL1 BIM primary;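 active = inhibition above the average of all tested compounds plus 3 SD, cut at about 40% in these data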;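 note: 0% = DMSO wells and 100% = unlabeled Bim-BH3 control peptide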
The depositor's hits bear a star; ? = inconclusive; . = no result shown; + = active, no number.

SMILES	GLD-1 RNA inh	BCLXL inh	MCL1 BIM primary	MEX-5 binding	IDE inh	IDE act	Bcl-xL conf	MCL1 inh confirm
COc1cc(/C=C2\CC/C(=C\c3cc(OC)c(O)c(OC)c3)C2=O)cc(OC)c1O	-41	-31	-56	.	7	-3	.	.
CCNC(=O)CSc1nc(-c2ccc(F)cc2)cs1	0	6	6	2	4	-2	.	.
N#Cc1c(NC(=O)c2ccco2)sc2c1CCC2	6	21	56*	-1	-2	-1	25	36
COc1ccc(/C=C2\CCCc3c2nc2ccccc2c3C(=O)O)cc1OC	120*	145*	159*	-73*	-9	.	170*	191*
Cc1ccc(SCCNC(=O)/C=C/c2ccc(Cl)cc2)cc1	0	7	54*	-1	7	4	24	34
Cc1cccc(N=C2NC(=O)S/C2=C\c2ccco2)c1	25	35*	42*	-1	4	1	28	33
C=CCn1c(CC#N)nnc1N1CCOCC1	-4	-2	65*	-6	-4	0	7	4
COc1ccc(CNC(=O)C[C@H]2C(=O)N(CCc3ccccc3)C[C@@H]2Cc2ccccc2)cc1	7	1	4	2	-2	3	.	.
CN(C)c1ncc(C2=C(Cl)C(=O)C(N3CCCC3)=C(Cl)C2=O)s1	16	57*	91*	-17	2	8	63*	85*
O=C(CCCN1C(=O)/C(=C/c2ccco2)SC1=S)Nc1cccc(C(=O)O)c1	3	28	60*	-5	10	2	29	39
CCOC(=O)/C(=C\c1cccc(O)c1)c1nc2sc(C)c(C)c2c(=O)[nH]1	1	7	5	0	-1	0	.	.
O=C(O)C(C(=O)/C=C/c1ccco1)=C1SCCS1	4	26	51*	3	2	11	23	56*
COc1ccc(N2CCN(c3nc4cc(C)ccc4cc3C=O)CC2)cc1	3	5	3	1	3	1	.	.
COc1ccc(NC(=O)c2cc(S(=O)(=O)N3CCCC3)c[nH]2)cc1	3	3	108*	1	2	5	13	10
CCc1nn(C(CC)C(=O)NCc2cccc(OC)c2OC)c(=O)c2cc3occc3n12 (stereo not given)	-7	2	0	2	3	-3	.	.
Oc1cccc(/C=N/N2CCCCC2)c1O	-7	3	10	-7	7	1	.	.
C=CCOc1ccc(CNCCc2ccc(S(N)(=O)=O)cc2)cc1	4	4	0	-1	-3	2	.	.
CCOC(=O)c1sc(N)nc1C(F)(F)F	.	.	.	.	.	0	.	.
CCc1cc[n+](-c2nc([O-])sc2C=O)cc1	99*	122*	136*	-50*	3	3	83*	119*
Cc1cc(C)c[n+](-c2[nH]c(=O)sc2/C=N/NC([S-])=Nc2ccccc2)c1	117*	129*	167*	-49*	1	3	61*	60*
CCN1CCN(c2ccc(N3CCN(C(=O)c4ccc(Br)o4)CC3)nn2)CC1	9	4	-5	0	7	2	.	.
CCNc1ccc2noc3c2c1C(=O)c1ccccc1-3	192*	175*	+	?	-6	17	184*	+
